What all share (assay): PBM; 200 nM protein, PBS
Common to all, as to details: dsDNA, one strand shown

Assay [1] has as its target HOXB4 (Homo sapiens, UniProt P17483 148-234).
Assay [2] has as its target HOXA7 (Homo sapiens, UniProt P31268 116-202).
The target of assay [3] is T1, PAX4 (Homo sapiens, UniProt O43316 9-242, R200K).
T1 sequence: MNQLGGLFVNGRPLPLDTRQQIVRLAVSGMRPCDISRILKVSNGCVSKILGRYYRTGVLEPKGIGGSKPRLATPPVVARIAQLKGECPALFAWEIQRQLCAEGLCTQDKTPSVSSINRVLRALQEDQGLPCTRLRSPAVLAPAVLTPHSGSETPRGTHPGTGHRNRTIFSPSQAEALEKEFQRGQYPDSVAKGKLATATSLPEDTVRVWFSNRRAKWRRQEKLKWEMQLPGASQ

In assay [4] the target is T2, PAX4 (Homo sapiens, UniProt O43316 9-242).
T2 sequence: T1 sequence with K192R

Assay [5] addresses HOXB6 (Homo sapiens, UniProt P17509 132-218, K202E).
Assay [6] concerns the target HOXB4 (Homo sapiens, UniProt P17483 148-234, V174I).
The target in assay [7] is ALX1 (Homo sapiens, UniProt Q15699 118-204, L144V).
The target of assay [8] is T3, PAX4 (Homo sapiens, UniProt O43316 9-242, R200Q).
T3 sequence: T1 sequence with K192Q

Assay [9] deals with ALX1 (Homo sapiens, UniProt Q15699 118-204, L144R).
The target of assay [10] is T4, PAX4 (Homo sapiens, UniProt O43316 9-242, F177V).
T4 sequence: T1 sequence with F169V, K192R

Assay [11] has as its target T5, PAX4 (Homo sapiens, UniProt O43316 9-242, F177Y).
T5 sequence: T1 sequence with F169Y, K192R

In assay [12] the target is T6, PAX4 (Homo sapiens, UniProt O43316 9-242, R227W).
T6 sequence: T1 sequence with K192R, R219W

Assay [13] concerns the target HOXA7 (Homo sapiens, UniProt P31268 116-202, W177C).
Assay [14] concerns the target ALX1 (Homo sapiens, UniProt Q15699 118-204).
Assay [15] addresses HOXB6 (Homo sapiens, UniProt P17509 132-218).
The target in assay [16] is HOXA4 (Homo sapiens, UniProt Q00056 201-287, W262R).
The target of assay [17] is ALX4 (Homo sapiens, UniProt Q9H161 200-286).
For assay [18], the target named is ALX4 (Homo sapiens, UniProt Q9H161 200-286, Q225E).
For assay [19], the target named is HOXA2 (Homo sapiens, UniProt O43364 129-215, R185T).
Assay [20] has as its target HOXA4 (Homo sapiens, UniProt Q00056 201-287, R217L).
Assay [21] deals with HOXA2 (Homo sapiens, UniProt O43364 129-215, R185K).
The target of assay [22] is HOXA4 (Homo sapiens, UniProt Q00056 201-287).
Assay [23] addresses VAX1 (Homo sapiens, UniProt Q5SQQ9 86-172).
Assay [24] has as its target VAX1 (Homo sapiens, UniProt Q5SQQ9 86-172, T142I).
Assay [25] deals with HOXA2 (Homo sapiens, UniProt O43364 129-215, Y150S).
Assay [26] addresses HOXA4 (Homo sapiens, UniProt Q00056 201-287, W262F).
Assay [27] deals with HOXA2 (Homo sapiens, UniProt O43364 129-215).
The target of assay [28] is VAX1 (Homo sapiens, UniProt Q5SQQ9 86-172, K157R).
Assay [29] addresses HOXC9 (Homo sapiens, UniProt P31274 178-260, K195R).
Assay [30] concerns the target HOXC9 (Homo sapiens, UniProt P31274 178-260).
The target of assay [31] is HOXC9 (Homo sapiens, UniProt P31274 178-260, R193K).
For assay [32], the target named is HOXC9 (Homo sapiens, UniProt P31274 178-260, R222W).
Assay [33] has as its target HOXC10 (Homo sapiens, UniProt Q9NYD6 254-340).
Assay [34] has as its target HOXC10 (Homo sapiens, UniProt Q9NYD6 254-340, K271E).

Residue numbers refer to the chain shown, from its start.

Sequence of HOXB4 (Homo sapiens, UniProt P17483 148-234, V174I) (P17483 148-234 V174I): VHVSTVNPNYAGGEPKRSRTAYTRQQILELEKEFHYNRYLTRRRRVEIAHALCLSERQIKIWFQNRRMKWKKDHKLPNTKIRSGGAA
Sequence of HOXB4 (Homo sapiens, UniProt P17483 148-234) (P17483 148-234): as the sequence (P17483 148-234 V174I) above, with I27V counted along it
Sequence of HOXA7 (Homo sapiens, UniProt P31268 116-202) (P31268 116-202): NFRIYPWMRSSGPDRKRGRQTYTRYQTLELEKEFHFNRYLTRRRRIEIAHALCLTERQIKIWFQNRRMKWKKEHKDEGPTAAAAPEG
Sequence of HOXA7 (Homo sapiens, UniProt P31268 116-202, W177C) (P31268 116-202 W177C): as the sequence (P31268 116-202) above, with W62C counted along it
Sequence of HOXA2 (Homo sapiens, UniProt O43364 129-215, R185K) (O43364 129-215 R185K): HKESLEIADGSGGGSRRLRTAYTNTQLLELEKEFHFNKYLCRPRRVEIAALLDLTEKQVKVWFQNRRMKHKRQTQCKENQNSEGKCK
Sequence of VAX1 (Homo sapiens, UniProt Q5SQQ9 86-172) (Q5SQQ9 86-172): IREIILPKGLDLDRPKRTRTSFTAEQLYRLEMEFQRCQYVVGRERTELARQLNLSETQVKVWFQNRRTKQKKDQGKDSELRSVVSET
Sequence of HOXB6 (Homo sapiens, UniProt P17509 132-218, K202E) (P17509 132-218 K202E): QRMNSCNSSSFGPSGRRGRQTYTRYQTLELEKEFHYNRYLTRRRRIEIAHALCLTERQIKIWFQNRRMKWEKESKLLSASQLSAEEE
Sequence of VAX1 (Homo sapiens, UniProt Q5SQQ9 86-172, T142I) (Q5SQQ9 86-172 T142I): as the sequence (Q5SQQ9 86-172) above, with T57I counted along it
Sequence of ALX1 (Homo sapiens, UniProt Q15699 118-204) (Q15699 118-204): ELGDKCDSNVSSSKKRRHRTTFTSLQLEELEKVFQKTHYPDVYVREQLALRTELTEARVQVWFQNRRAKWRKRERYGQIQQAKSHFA
Sequence of HOXC9 (Homo sapiens, UniProt P31274 178-260) (P31274 178-260): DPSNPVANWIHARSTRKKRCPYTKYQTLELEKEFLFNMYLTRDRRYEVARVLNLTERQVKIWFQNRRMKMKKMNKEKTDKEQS
Sequence of HOXC10 (Homo sapiens, UniProt Q9NYD6 254-340) (Q9NYD6 254-340): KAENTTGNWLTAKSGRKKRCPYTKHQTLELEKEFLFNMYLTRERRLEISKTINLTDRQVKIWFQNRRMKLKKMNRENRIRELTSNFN
Sequence of HOXA2 (Homo sapiens, UniProt O43364 129-215) (O43364 129-215): as the sequence (O43364 129-215 R185K) above, with K57R counted along it
Sequence of ALX4 (Homo sapiens, UniProt Q9H161 200-286) (Q9H161 200-286): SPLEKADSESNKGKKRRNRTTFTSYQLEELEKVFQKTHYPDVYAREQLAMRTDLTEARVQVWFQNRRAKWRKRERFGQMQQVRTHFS
Sequence of HOXA4 (Homo sapiens, UniProt Q00056 201-287, W262F) (Q00056 201-287 W262F): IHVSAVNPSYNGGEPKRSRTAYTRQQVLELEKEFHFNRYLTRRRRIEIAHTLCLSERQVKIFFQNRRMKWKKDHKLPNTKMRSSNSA
Sequence of HOXA2 (Homo sapiens, UniProt O43364 129-215, R185T) (O43364 129-215 R185T): as the sequence (O43364 129-215 R185K) above, with K57T counted along it
Sequence of VAX1 (Homo sapiens, UniProt Q5SQQ9 86-172, K157R) (Q5SQQ9 86-172 K157R): as the sequence (Q5SQQ9 86-172) above, with K72R counted along it
Sequence of HOXC9 (Homo sapiens, UniProt P31274 178-260, R222W) (P31274 178-260 R222W): as the sequence (P31274 178-260) above, with R45W counted along it
Sequence of ALX1 (Homo sapiens, UniProt Q15699 118-204, L144R) (Q15699 118-204 L144R): as the sequence (Q15699 118-204) above, with L27R counted along it
Sequence of HOXA4 (Homo sapiens, UniProt Q00056 201-287, W262R) (Q00056 201-287 W262R): as the sequence (Q00056 201-287 W262F) above, with F62R counted along it
Sequence of ALX4 (Homo sapiens, UniProt Q9H161 200-286, Q225E) (Q9H161 200-286 Q225E): as the sequence (Q9H161 200-286) above, with Q26E counted along it
Sequence of HOXC9 (Homo sapiens, UniProt P31274 178-260, K195R) (P31274 178-260 K195R): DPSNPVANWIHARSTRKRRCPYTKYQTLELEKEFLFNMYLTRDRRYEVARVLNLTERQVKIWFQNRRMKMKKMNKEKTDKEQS
Sequence of HOXB6 (Homo sapiens, UniProt P17509 132-218) (P17509 132-218): as the sequence (P17509 132-218 K202E) above, with E71K counted along it
Sequence of HOXC9 (Homo sapiens, UniProt P31274 178-260, R193K) (P31274 178-260 R193K): as the sequence (P31274 178-260) above, with R16K counted along it
Sequence of HOXA4 (Homo sapiens, UniProt Q00056 201-287, R217L) (Q00056 201-287 R217L): as the sequence (Q00056 201-287 W262F) above, with R17L, F62W counted along it
Sequence of HOXA4 (Homo sapiens, UniProt Q00056 201-287) (Q00056 201-287): as the sequence (Q00056 201-287 W262F) above, with F62W counted along it
Sequence of HOXC10 (Homo sapiens, UniProt Q9NYD6 254-340, K271E) (Q9NYD6 254-340 K271E): as the sequence (Q9NYD6 254-340) above, with K18E counted along it
Sequence of ALX1 (Homo sapiens, UniProt Q15699 118-204, L144V) (Q15699 118-204 L144V): as the sequence (Q15699 118-204) above, with L27V counted along it
Sequence of HOXA2 (Homo sapiens, UniProt O43364 129-215, Y150S) (O43364 129-215 Y150S): as the sequence (O43364 129-215 R185K) above, with Y22S, K57R counted along it

Regarding GTGGGGGA, the binding signal was 7.95 upbm affinity estimate (log intensity, higher = more binding, comparable within an allelic series) with HOXB4 [1]; 8.47 upbm affinity estimate (log intensity, higher = more binding, comparable within an allelic series) in the assay with HOXA7 [2]; 9.34 upbm affinity estimate (log intensity, higher = more binding, comparable within an allelic series) in the assay with PAX4 [3]; 9.25 upbm affinity estimate (log intensity, higher = more binding, comparable within an allelic series) with PAX4 [4]; 9.05 upbm affinity estimate (log intensity, higher = more binding, comparable within an allelic series) with HOXB6 [5]; 7.59 upbm affinity estimate (log intensity, higher = more binding, comparable within an allelic series) with HOXB4 [6]. Also, the binding signal is 6.51 upbm affinity estimate (log intensity, higher = more binding, comparable within an allelic series) with ALX1 [7]; 9.37 upbm affinity estimate (log intensity, higher = more binding, comparable within an allelic series) in the assay with PAX4 [8]; 6.24 upbm affinity estimate (log intensity, higher = more binding, comparable within an allelic series) with ALX1 [9]; 9.35 upbm affinity estimate (log intensity, higher = more binding, comparable within an allelic series) in the assay with PAX4 [10]; 9.43 upbm affinity estimate (log intensity, higher = more binding, comparable within an allelic series) in the assay with PAX4 [11]; 9.48 upbm affinity estimate (log intensity, higher = more binding, comparable within an allelic series) with PAX4 [12]. Moreover, the binding signal in the assay with HOXA7 [13] was 8.55 upbm affinity estimate (log intensity, higher = more binding, comparable within an allelic series); in the assay with ALX1 [14], 6.29 upbm affinity estimate (log intensity, higher = more binding, comparable within an allelic series); with HOXB6 [15], 9.14 upbm affinity estimate (log intensity, higher = more binding, comparable within an allelic series).

Consider GATAATGA, for which the binding signal is 13.1 upbm affinity estimate (log intensity, higher = more binding, comparable within an allelic series) with HOXB4 [1]; 10.7 upbm affinity estimate (log intensity, higher = more binding, comparable within an allelic series) with HOXA4 [16]; 12.7 upbm affinity estimate (log intensity, higher = more binding, comparable within an allelic series) with ALX4 [17]; 11.2 upbm affinity estimate (log intensity, higher = more binding, comparable within an allelic series) in the assay with PAX4 [3]; 11.4 upbm affinity estimate (log intensity, higher = more binding, comparable within an allelic series) in the assay with PAX4 [4]; 11.2 upbm affinity estimate (log intensity, higher = more binding, comparable within an allelic series) with ALX4 [18]. For the same sequence, the binding signal with HOXA2 [19] was 12.6 upbm affinity estimate (log intensity, higher = more binding, comparable within an allelic series); with HOXA4 [20], 12.3 upbm affinity estimate (log intensity, higher = more binding, comparable within an allelic series); with HOXB4 [6], 13.7 upbm affinity estimate (log intensity, higher = more binding, comparable within an allelic series); in the assay with PAX4 [8], 11.2 upbm affinity estimate (log intensity, higher = more binding, comparable within an allelic series); with HOXA2 [21], 13.3 upbm affinity estimate (log intensity, higher = more binding, comparable within an allelic series); in the assay with PAX4 [10] it was 10.3 upbm affinity estimate (log intensity, higher = more binding, comparable within an allelic series). In addition, the binding signal with HOXA4 [22] is 13.9 upbm affinity estimate (log intensity, higher = more binding, comparable within an allelic series); with VAX1 [23], 12.9 upbm affinity estimate (log intensity, higher = more binding, comparable within an allelic series); with VAX1 [24], 12.7 upbm affinity estimate (log intensity, higher = more binding, comparable within an allelic series); with PAX4 [12] it was 10.6 upbm affinity estimate (log intensity, higher = more binding, comparable within an allelic series); with HOXA2 [25], 10.9 upbm affinity estimate (log intensity, higher = more binding, comparable within an allelic series); in the assay with HOXA4 [26] it was 11.6 upbm affinity estimate (log intensity, higher = more binding, comparable within an allelic series). Also, the binding signal in the assay with HOXA2 [27] was 12.3 upbm affinity estimate (log intensity, higher = more binding, comparable within an allelic series); with VAX1 [28] it was 12.5 upbm affinity estimate (log intensity, higher = more binding, comparable within an allelic series).

As for CGTGGCGC, the binding signal with HOXB4 [1] is 7.6 upbm affinity estimate (log intensity, higher = more binding, comparable within an allelic series); in the assay with HOXC9 [29], 9.49 upbm affinity estimate (log intensity, higher = more binding, comparable within an allelic series); with HOXB4 [6], 7.68 upbm affinity estimate (log intensity, higher = more binding, comparable within an allelic series); with HOXC9 [30], 9.5 upbm affinity estimate (log intensity, higher = more binding, comparable within an allelic series); with HOXC9 [31], 9.45 upbm affinity estimate (log intensity, higher = more binding, comparable within an allelic series); with HOXC9 [32], 9.81 upbm affinity estimate (log intensity, higher = more binding, comparable within an allelic series).

ACCGTGGG: the binding signal in the assay with HOXB4 [1] is 7.69 upbm affinity estimate (log intensity, higher = more binding, comparable within an allelic series); with HOXA7 [2], 8.39 upbm affinity estimate (log intensity, higher = more binding, comparable within an allelic series); with HOXC10 [33] it was 10.1 upbm affinity estimate (log intensity, higher = more binding, comparable within an allelic series); in the assay with HOXB4 [6], 7.68 upbm affinity estimate (log intensity, higher = more binding, comparable within an allelic series); with HOXC10 [34] it was 10 upbm affinity estimate (log intensity, higher = more binding, comparable within an allelic series); with HOXA7 [13], 8.44 upbm affinity estimate (log intensity, higher = more binding, comparable within an allelic series).

These data come from paper PMC11006913.
